PubChem BioAssay (NCATS)
Inconclusive results are not listed. A call without a number means that no potency is given here. Active and inactive are the calls of the source. Calls come from the whole dose curve.

Legend:
[1] = Primary qHTS for Huh7 cytotoxicity: counterscreen for inhibitors of MERS-S pseudotyped particle cell entry (AID 1479147)
[2] = Primary qHTS for Vero E6 cytotoxicity: counterscreen for inhibitors of SARS-S pseudo-typed particle cell entry (AID 1479150)
[3] = Confirmatory qHTS for VERO E6 Cytotoxicity Assay: Counterscreen for SARS-CoV-2 CPE Assay (AID 1508605); note: series mostly up to about 20 µM; nearly all actives have a fitted effect of over 60% in size
[4] = Primary qHTS for inhibitors of MERS-S pseudo-typed particle cell entry (AID 1479149); note: nearly all actives have a fitted effect of over 60% in size; note: potency is the fitted concentration of half-maximal effect

| SMILES | Potency [1] | Potency [2] | Potency [3] | Potency [4] |
| --- | --- | --- | --- | --- |
| COc1cc(C)nc(-n2nc(C)cc2OC)n1 | inactive | inactive |  |  |
| CNCCCCOc1ccccc1Cc1ccccc1 |  | inactive | inactive |  |
| COc1cc(C)c(Cc2cnc(N)nc2N)cc1OC | inactive | inactive |  |  |
| CC(=O)N1CCN(c2ccc(OC[C@H]3CO[C@](Cn4ccnc4)(c4ccc(Cl)cc4Cl)O3)cc2)CC1 |  |  |  | 7.94 µM (active) |
| O=c1[nH]c(=O)n([C@H]2C[C@H](O)[C@@H](CO)O2)cc1Br | inactive | inactive |  |  |
| CN1[C@@H]2CC[C@H]1CC(OC(c1ccccc1)c1ccccc1)C2 (some centres not stated) | inactive | inactive | inactive | 14.1 µM (active) |
| CCN(CC)CC#CCOC(=O)C(O)(c1ccccc1)C1CCCCC1 (configuration not stated) | inactive | inactive |  |  |
| Cc1cc(C(C#N)c2ccc(Cl)cc2)c(Cl)cc1NC(=O)c1cc(I)cc(I)c1O (configuration not stated) |  |  |  | 20 µM (active) |
| O=C(O[C@H]1CN2CCC1CC2)N1CCc2ccccc2[C@@H]1c1ccccc1 | inactive | inactive |  |  |
| Oc1ccc(Cl)c2cccnc12 |  | inactive |  | inactive |
| CCOC(=O)C1=C(COCCN)NC(C)=C(C(=O)OC)C1c1ccccc1Cl (configuration not stated) | inactive | inactive | inactive | inactive |
| CNCCCC12CCC(c3ccccc31)c1ccccc12 | inactive | inactive | inactive |  |
